According to PubChem BioAssay AID720605 (Broad Institute, 2013):
Measured potencies and affinities stand elsewhere. The source made the active and inactive calls.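 Rule for the calls: active = cell viability signal falls with a fitted half-maximal concentration within twice the top dose at all three treatment times; inconclusive = treatment times give differing calls; inactive = every treatment time called inactive.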

Assay: cytotoxicity in U-251 CNS tumor cells – cell-based, Alamar Blue fluorescence, 8/24/48 h, dry powder, HRAS target identification, dose response (AID 720605)
Details: U-251 glioblastoma viability, 8-48 h; series mostly up to 35 µM

With `Cc1onc(C(=O)N2CCN(C(c3ccncc3)c3ccncc3)CC2)c1[N+](=O)[O-]` the outcome was “inactive”.
In the case of `CCC(=O)N(c1ccc(OC)c(Cl)c1)C(C(=O)NCCc1ccccc1)c1cccs1` (configuration not stated), the outcome is reported as “inactive”.
